Measured values taken from PubChem BioAssay (EPA / NIEHS).
Results filed as inconclusive are left out. Activity calls are given as the source filed them. How the source made its calls: active means hit-call score of the fitted dose curve at least 0.9, where 1 is the maximum; inconclusive means response in the unintended direction; inactive means score below 0.9.

The compounds below were run against human Elastase, ELANE (gene 1991) (UniProt P08246) (assay: NVS_ENZ_hElastase: NovaScreen (NVS) Enzymatic Assay for human Elastase (AID 2283153)).
Chain of human Elastase, ELANE (gene 1991) (P08246 whole entry, looked up): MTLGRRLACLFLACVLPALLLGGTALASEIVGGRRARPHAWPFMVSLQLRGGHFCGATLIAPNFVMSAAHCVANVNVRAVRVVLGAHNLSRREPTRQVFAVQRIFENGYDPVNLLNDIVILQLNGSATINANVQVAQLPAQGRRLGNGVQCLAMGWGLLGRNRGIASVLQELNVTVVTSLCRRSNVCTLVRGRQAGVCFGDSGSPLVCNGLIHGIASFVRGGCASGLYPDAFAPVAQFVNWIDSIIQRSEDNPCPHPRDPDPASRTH
How it was run: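 Cell-free elastase from human neutrophils, 1.5 h after dosing, activity read by absorbance. Primary screen in duplicate at 25 uM; hits (e.g., 30% inhibition) rerun in singleton concentration-response up to 50 uM, fitted versus DMSO.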

Row | Compound | AC50 | outcome
1 | O=C(O)C(F)(F)C(F)(F)C(F)(F)C(F)(F)C(F)(F)C(F)(F)C(F)(F)C(F)(F)C(F)(F)C(F)(F)F | 13.5 µM (active) | –
2 | ClC1(Cl)C2(Cl)C3(Cl)C4(Cl)C(Cl)(Cl)C5(Cl)C3(Cl)C1(Cl)C5(Cl)C24Cl (stereo not drawn) | 1.1 µM (active) | –
3 | C=C(C)C(=O)[O][Sn]([CH2]CCC)([CH2]CCC)[CH2]CCC | – | inactive
4 | COc1cc(-c2ccc(N)c(OC)c2)ccc1N | 20.5 µM (active) | –
5 | Cn1sc(Cl)cc1=O | – | inactive

These compounds were tested against human Esterase Plasma (ES), BCHE (gene 590) (UniProt P06276) (assay: NVS_ENZ_hES: NovaScreen (NVS) Enzymatic Assay for human Esterase Plasma (ES) (AID 2283157)).
Chain of human Esterase Plasma (ES), BCHE (gene 590) (P06276 whole entry, looked up): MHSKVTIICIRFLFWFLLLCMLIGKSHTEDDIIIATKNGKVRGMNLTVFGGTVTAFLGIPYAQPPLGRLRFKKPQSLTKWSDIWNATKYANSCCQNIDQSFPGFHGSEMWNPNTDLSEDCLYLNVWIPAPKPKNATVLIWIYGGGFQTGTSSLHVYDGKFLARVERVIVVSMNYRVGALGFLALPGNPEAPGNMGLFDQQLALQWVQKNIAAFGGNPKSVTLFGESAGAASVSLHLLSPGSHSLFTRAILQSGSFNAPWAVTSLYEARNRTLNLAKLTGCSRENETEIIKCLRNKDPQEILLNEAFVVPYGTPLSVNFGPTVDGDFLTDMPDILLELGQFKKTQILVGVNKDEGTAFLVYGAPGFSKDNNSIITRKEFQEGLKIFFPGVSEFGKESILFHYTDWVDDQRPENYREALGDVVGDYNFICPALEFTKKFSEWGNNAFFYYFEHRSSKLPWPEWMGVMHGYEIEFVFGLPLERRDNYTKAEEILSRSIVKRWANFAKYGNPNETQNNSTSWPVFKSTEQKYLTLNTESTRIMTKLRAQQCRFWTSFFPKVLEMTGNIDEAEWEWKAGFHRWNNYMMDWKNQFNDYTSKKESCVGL
How it was run: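 Chemicals were added to plasma-extracted human enzyme in a cell-free format, and activity was read colorimetrically after 0.25 hour. Activity loss was referenced to DMSO; concentration-response top dose was 50 uM.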

Row | Compound | AC50 | outcome
6 | COP(=S)(OC)Oc1ccc(S(=O)(=O)N(C)C)cc1 | 20 µM (active) | –
7 | CCOP(=S)(OCC)Oc1nc(Cl)c(Cl)cc1Cl | 25 µM (active) | –
8 | O=C(O)C(F)(F)C(F)(F)C(F)(F)C(F)(F)C(F)(F)C(F)(F)C(F)(F)C(F)(F)C(F)(F)C(F)(F)F | – | inactive
9 | CCC(=O)C(CC(C)N(C)C)(c1ccccc1)c1ccccc1 (stereo not drawn) | 15.6 µM (active) | –
10 | CCOP(=S)(OCC)SCSP(=S)(OCC)OCC | – | inactive
11 | CC(=O)[O][Hg][c]1ccccc1 | – | inactive
12 | Cn1sc(Cl)cc1=O | – | inactive
13 | CCN1CCC2(CC1)COc1cc3c(cc12)N(C(=O)c1ccc(-c2ccc(-c4nnc(C)o4)cc2C)cc1)CC3 | 28.3 µM (active) | –

The compounds below were run against human Ephrin type-A Receptor 1 (EphA1), EPHA1 (gene 2041) (UniProt P21709) (assay: NVS_ENZ_hEphA1: NovaScreen (NVS) Enzymatic Assay for human Ephrin type-A Receptor 1 (EphA1) (AID 2283158);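 further: activity is signal loss versus DMSO meaning EphA1 kinase inhibition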).
Chain of human Ephrin type-A Receptor 1 (EphA1), EPHA1 (gene 2041) (P21709 whole entry, looked up): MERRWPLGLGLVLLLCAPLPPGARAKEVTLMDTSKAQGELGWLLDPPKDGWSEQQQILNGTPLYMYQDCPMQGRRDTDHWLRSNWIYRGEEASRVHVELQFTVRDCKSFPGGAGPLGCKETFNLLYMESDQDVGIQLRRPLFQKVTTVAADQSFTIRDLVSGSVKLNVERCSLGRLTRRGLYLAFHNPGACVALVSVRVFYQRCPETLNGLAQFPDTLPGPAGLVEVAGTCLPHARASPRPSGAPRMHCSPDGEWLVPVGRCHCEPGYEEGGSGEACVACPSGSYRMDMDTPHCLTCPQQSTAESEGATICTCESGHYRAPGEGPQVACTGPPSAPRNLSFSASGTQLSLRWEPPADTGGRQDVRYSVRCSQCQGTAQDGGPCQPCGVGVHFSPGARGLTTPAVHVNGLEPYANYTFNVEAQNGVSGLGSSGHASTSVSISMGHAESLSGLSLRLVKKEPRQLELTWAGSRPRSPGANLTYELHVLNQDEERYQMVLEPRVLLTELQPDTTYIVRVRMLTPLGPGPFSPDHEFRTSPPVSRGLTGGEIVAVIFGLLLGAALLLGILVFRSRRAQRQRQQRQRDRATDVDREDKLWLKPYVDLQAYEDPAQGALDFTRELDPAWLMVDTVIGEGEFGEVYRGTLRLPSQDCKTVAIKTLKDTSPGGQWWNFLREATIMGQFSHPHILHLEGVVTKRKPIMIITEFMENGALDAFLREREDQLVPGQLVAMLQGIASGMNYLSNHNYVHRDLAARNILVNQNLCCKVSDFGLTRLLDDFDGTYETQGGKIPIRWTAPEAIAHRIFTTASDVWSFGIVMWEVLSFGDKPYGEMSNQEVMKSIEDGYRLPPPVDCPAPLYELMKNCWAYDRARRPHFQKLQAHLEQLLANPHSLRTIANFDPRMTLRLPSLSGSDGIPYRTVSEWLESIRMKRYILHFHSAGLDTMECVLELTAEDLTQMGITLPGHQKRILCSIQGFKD
How it was run: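 Cell-free kinase activity with recombinant protein, 1 hour after dosing; product separated by electrophoretic mobility shift, fluorescence read. Primary screen at 25 uM in duplicate; hits run as concentration-response up to 50 uM, relative to DMSO.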

Row | Compound | outcome | AC50
14 | CC(Br)C(=O)O (stereo not drawn) | inactive | –
15 | COP(=S)(OC)Oc1c(Cl)cc(C)cc1Cl | inactive | –
16 | CCc1ccccc1N | inactive | –
17 | COP(=S)(OC)Oc1cc(Cl)c(Cl)cc1Cl | inactive | –
18 | Nc1cccc(Cl)c1 | inactive | –
19 | CCCCCCCCC(=O)NCc1ccc(O)c(OC)c1 | inactive | –
20 | COc1cc2c(cc1OC)[C@@]13CCN4CC5=CCO[C@H]6CC(=O)N2[C@H]1[C@H]6[C@H]5C[C@H]43 | inactive | –
21 | COc1cccc(C=O)c1 | inactive | –
22 | Nc1ccc(-c2ccc(N)c(Cl)c2)cc1Cl | – | 1.28 µM (active)
23 | C(=NC1CCCCC1)=NC1CCCCC1 | inactive | –
24 | O=[N+]([O-])c1ccc2c3c(cccc13)CC2 | inactive | –
25 | NC(=S)Nc1ccccc1 | – | 41.6 µM (active)

What follows are compounds tested against Protein deacetylase HDAC6 (Homo sapiens) (UniProt Q9UBN7) (assay: NVS_ENZ_hHDAC6: NovaScreen (NVS) Enzymatic Assay for human Histone Deacetylase 6 (HDAC6) (AID 2283164)).
Chain of Protein deacetylase HDAC6 (Homo sapiens) (Q9UBN7 whole entry, looked up): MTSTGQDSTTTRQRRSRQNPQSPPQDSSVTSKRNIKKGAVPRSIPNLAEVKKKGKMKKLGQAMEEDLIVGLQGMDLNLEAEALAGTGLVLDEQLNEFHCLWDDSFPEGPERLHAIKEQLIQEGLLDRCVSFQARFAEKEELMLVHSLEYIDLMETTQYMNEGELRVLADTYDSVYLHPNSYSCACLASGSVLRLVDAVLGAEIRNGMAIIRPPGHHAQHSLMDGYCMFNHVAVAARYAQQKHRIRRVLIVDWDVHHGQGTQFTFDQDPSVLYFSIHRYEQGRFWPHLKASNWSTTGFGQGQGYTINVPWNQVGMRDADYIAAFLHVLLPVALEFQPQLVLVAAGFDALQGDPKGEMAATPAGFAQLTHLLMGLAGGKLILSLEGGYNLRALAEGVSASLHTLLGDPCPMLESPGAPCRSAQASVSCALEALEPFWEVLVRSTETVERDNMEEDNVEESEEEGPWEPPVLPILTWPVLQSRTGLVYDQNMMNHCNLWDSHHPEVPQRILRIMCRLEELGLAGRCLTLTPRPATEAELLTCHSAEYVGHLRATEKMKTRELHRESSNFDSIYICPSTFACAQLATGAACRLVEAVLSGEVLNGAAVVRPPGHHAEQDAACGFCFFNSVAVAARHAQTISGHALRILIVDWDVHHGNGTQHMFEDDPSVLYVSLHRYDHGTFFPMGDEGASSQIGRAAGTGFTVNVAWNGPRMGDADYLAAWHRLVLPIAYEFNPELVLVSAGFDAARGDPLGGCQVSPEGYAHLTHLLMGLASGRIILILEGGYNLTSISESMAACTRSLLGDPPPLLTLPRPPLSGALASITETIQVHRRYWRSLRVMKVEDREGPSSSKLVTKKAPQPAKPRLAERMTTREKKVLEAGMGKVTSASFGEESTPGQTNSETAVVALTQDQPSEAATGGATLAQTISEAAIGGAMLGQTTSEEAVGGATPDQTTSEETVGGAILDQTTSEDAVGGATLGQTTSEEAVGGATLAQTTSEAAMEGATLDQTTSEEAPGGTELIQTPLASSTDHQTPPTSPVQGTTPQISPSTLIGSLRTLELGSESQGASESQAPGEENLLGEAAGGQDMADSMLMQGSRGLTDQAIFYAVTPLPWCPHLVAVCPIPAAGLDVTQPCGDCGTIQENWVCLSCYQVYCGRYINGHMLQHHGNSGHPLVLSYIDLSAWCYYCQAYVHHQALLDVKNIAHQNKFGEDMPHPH
How it was run: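 Recombinant human HDAC6 with fluorescent substrate, 1 h; product separated from substrate by electrophoretic mobility shift. Primary screen in duplicate at 25 uM; actives retested singly in concentration-response up to 50 uM, fitted relative to DMSO.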

Row | Compound | outcome | AC50
26 | C[C@]12CCC(=O)C[C@@H]1CC[C@@H]1[C@@H]2CC[C@]2(C)[C@@H](O)CC[C@@H]12 | inactive | –
27 | O=C1C2(Cl)C3(Cl)C4(Cl)C(Cl)(Cl)C5(Cl)C3(Cl)C1(Cl)C5(Cl)C24Cl (stereo not drawn) | inactive | –
28 | CC(=O)[O][Hg][c]1ccccc1 | – | 2.32 µM (active)
